A word on the AC50: it is the midpoint of the concentration-response curve, whichever way the signal moves.

Inconclusive results are not listed. Calls of active or inactive are those of the source. How the source made its calls, unless noted: active means hit-call score of the fitted dose curve at least 0.9, where 1 is the maximum; inactive means score below 0.9.

Drawing on PubChem BioAssay (EPA / NIEHS), this text covers outcome and AC50 for 13 molecules.

The nature of assay [1]: ATG_TGFb_CIS: Attagene CIS-FACTORIAL HepG2 Assay for human Transforming Growth Factor (TGF) (AID 2282967). The conditions noted are these: HepG2 Attagene CIS TGFb reporter, mRNA transcription; actives raise or lower the signal. Summed up: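 Cells were dosed for 24 hours, after which total RNA was reverse-transcribed and reporter sequences amplified, labeled and sized by capillary electrophoresis. Activity was fitted in both directions against DMSO.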

For assay [2], the target named is Estrogen receptor (Homo sapiens) (UniProt P03372). The assay is described as follows: ATG_ERa_TRANS: Attagene TRANS-FACTORIAL HepG2 Assay for human Estrogen Receptor alpha (ERa) (AID 2282970; active means hit-call score of the fitted dose curve at least 0.9, where 1 is the maximum). The conditions noted are these: HepG2 Attagene TRANS ERa GAL4 reporter, mRNA. The procedure, abridged: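 After 24 h of compound treatment, RNA from HepG2 cells bearing transfected GAL4-UAS reporter constructs is converted to cDNA, amplified and fluorescently labelled. Capillary electrophoresis resolves the ERa-linked reporter; DMSO serves as negative control.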
Sequence of Estrogen receptor (Homo sapiens) (P03372 whole entry, looked up, the tested form may be a part): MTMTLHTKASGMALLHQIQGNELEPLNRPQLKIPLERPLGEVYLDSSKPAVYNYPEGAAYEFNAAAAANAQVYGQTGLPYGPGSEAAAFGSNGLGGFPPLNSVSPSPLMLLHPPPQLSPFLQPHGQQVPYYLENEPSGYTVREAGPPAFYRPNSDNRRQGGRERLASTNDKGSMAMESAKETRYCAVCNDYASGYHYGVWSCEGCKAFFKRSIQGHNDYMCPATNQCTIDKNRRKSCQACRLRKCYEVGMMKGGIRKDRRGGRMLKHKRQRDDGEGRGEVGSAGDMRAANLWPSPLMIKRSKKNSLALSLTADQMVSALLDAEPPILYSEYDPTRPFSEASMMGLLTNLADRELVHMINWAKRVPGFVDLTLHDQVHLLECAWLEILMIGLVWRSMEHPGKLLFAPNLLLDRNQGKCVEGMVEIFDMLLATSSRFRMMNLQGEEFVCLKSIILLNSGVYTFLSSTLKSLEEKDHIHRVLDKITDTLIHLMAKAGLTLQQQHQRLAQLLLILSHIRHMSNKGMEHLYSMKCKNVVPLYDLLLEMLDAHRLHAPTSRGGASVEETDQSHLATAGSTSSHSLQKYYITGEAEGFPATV

Assay [3] deals with Steroid hormone receptor ERR1 (Homo sapiens) (UniProt P11474). The assay is described as follows: ATG_ERRa_TRANS: Attagene TRANS-FACTORIAL HepG2 Assay for human Estrogen-Related Receptor alpha (ERRa) (AID 2282971; active means hit-call score of the fitted dose curve at least 0.9, where 1 is the maximum). The settings on record: HepG2 Attagene TRANS reporter, ERRa transactivation. The procedure, abridged: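 Transfected HepG2, 24 h dosing, ERRa-Gal4 chimera driving GAL4-UAS reporter. Readout: reporter mRNA via RT-PCR plus capillary electrophoresis (fluorescence). Positive direction vs DMSO control.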

The target in assay [4] is X-box-binding protein 1 (Homo sapiens) (UniProt P17861). The assay is described as follows: ATG_Xbp1_CIS: Attagene CIS-FACTORIAL HepG2 Assay for human X-box Binding Protein 1 (XBP1) (AID 2282972). The settings on record: HepG2 XBP1 cis-element reporter, Attagene multiplex; actives raise or lower the signal. The procedure, abridged: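 HepG2 cells transiently transfected with multiple cis-element reporter units report endogenous TF activity; 24 h exposure, then reporter mRNA measured by RT-PCR, 6-FAM labelling, HpaI digestion and capillary electrophoresis. Bidirectional fitting versus DMSO.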
Sequence of X-box-binding protein 1 (Homo sapiens) (P17861 whole entry, looked up): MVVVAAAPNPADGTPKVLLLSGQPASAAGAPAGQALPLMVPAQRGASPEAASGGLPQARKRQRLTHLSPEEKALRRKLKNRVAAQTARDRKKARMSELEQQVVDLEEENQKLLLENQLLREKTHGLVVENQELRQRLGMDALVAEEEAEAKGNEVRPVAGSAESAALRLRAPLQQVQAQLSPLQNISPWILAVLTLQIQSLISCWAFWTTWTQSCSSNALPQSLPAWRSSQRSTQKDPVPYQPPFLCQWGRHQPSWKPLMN

Assay [5] in a line: ATG_M_19_TRANS: Attagene TRANS-FACTORIAL HepG2 Assay for M19 Transcription Factor (Internal Marker) (AID 2282974; active means hit-call score of the fitted dose curve at least 0.9, where 1 is the maximum). The conditions noted are these: HepG2 Attagene TRANS-FACTORIAL M19 internal marker reporter. The procedure, abridged:
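Reporter mRNA induction was measured in transfected HepG2 cells 24 h after dosing. Endpoint fitted upward relative to DMSO and serves as a background control within the multiplexed TRANS panel.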

Assay [6] has as its target Glucocorticoid receptor (Homo sapiens) (UniProt P04150). The experiment in a line: ATG_GR_TRANS: Attagene TRANS-FACTORIAL HepG2 Assay for human Glucocorticoid Receptor (GR) (AID 2282978; active means hit-call score of the fitted dose curve at least 0.9, where 1 is the maximum;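 further: activators score as hits since higher reporter transcript over DMSO is fitted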). The conditions noted are these: HepG2 Attagene TRANS GR reporter, mRNA transcription. The procedure, abridged:
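Reporter transcript levels, detected by fluorescence after RT-PCR and capillary electrophoresis, served as the endpoint. HepG2 cells bearing transfected GAL4-UAS reporters responsive to NR-GAL4 chimeras were incubated with compound 24 h; DMSO defined baseline.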

The target in assay [7] is Oxysterols receptor LXR-beta (Homo sapiens) (UniProt P55055). The experiment in a line: ATG_LXRb_TRANS: Attagene TRANS-FACTORIAL HepG2 Assay for human Liver X Receptor beta (LXRb) (AID 2282981; active means hit-call score of the fitted dose curve at least 0.9, where 1 is the maximum). The conditions noted are these: HepG2 Attagene TRANS GAL4-LXRb reporter, mRNA. Summed up:
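HepG2 cells transiently transfected with GAL4-UAS reporter units for chimeric NR-Gal4 proteins, dosed for 24 h. Reporter transcripts measured by RT-PCR and capillary electrophoresis; gain-of-signal fitting relative to DMSO.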

For assay [8], the target named is Nuclear receptor subfamily 4 group A member 2 (Homo sapiens) (UniProt P43354). The experiment in a line: ATG_NURR1_TRANS: Attagene TRANS-FACTORIAL HepG2 Assay for human Nuclear Receptor Related Protein 1 (NURR1) (AID 2282985; active means hit-call score of the fitted dose curve at least 0.9, where 1 is the maximum). The settings on record: HepG2 Attagene TRANS reporter, mRNA readout. The procedure, abridged:
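HepG2 cells transiently transfected with NURR1-Gal4 chimera and GAL4-UAS reporter units; after 24 hr compound exposure, reporter mRNA quantified by RT-PCR and capillary electrophoresis; gain of signal fitted against DMSO.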

For assay [9], the target named is Transcriptional activator Myb (Homo sapiens) (UniProt P10242). The experiment in a line: ATG_Myb_CIS: Attagene CIS-FACTORIAL HepG2 Assay for human Myeloblastosis (Myb) Proto-Oncogene Transcription Factor (AID 2282986). The settings on record: HepG2 Attagene CIS-FACTORIAL Myb reporter transcription; actives raise or lower the signal. Summed up:
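Transiently transfected HepG2 cells, treated 24 h. Reporter mRNA quantified by RT-PCR/capillary electrophoresis; bidirectional fit relative to DMSO.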

Assay [10] deals with Nuclear respiratory factor 1 (Homo sapiens) (UniProt Q16656). The experiment in a line: ATG_NRF1_CIS: Attagene CIS-FACTORIAL HepG2 Assay for human Nuclear Respiratory Factor 1 (NRF1) Orphan Gene (AID 2282987). The conditions noted are these: HepG2 NRF1 cis-element reporter, Attagene multiplex; actives raise or lower the signal. Summed up:
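Cells (HepG2, transient MRTU transfection) are exposed to compound for 24 h, then RNA isolated and reporter mRNA amplified and fluorescently labelled. Fragments are separated by capillary electrophoresis; signal change is fitted bidirectionally relative to DMSO.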

Assay [11] is described as follows: ATG_NFI_CIS: Attagene CIS-FACTORIAL HepG2 Assay for human Nuclear Factor I (NFI) (AID 2282989). The settings on record: HepG2 cis-regulatory reporter, NFI response element transcription; actives raise or lower the signal. Summed up: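 HepG2, transient MRTU, 24 h exposure; RNA→cDNA→PCR→FAM label→HpaI→CE fluorescence. Bidirectional fit, DMSO = baseline.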
A short description of assay [12]: ATG_GAL4_TRANS: Attagene TRANS-FACTORIAL HepG2 Assay for GAL4 (Internal Marker) (AID 2282976; active means hit-call score of the fitted dose curve at least 0.9, where 1 is the maximum). The conditions noted are these: HepG2 Attagene TRANS GAL4 internal marker reporter. Summed up:
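RT-PCR/capillary electrophoresis readout of reporter mRNA. HepG2, transient MRTU transfection (GAL4-UAS reporters), 24 h compound exposure. Background-control endpoint, positive direction vs DMSO baseline.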

Assay [13] concerns the target Hepatocyte nuclear factor 4-alpha (Homo sapiens) (UniProt P41235). The experiment in a line: ATG_HNF4a_TRANS: Attagene TRANS-FACTORIAL HepG2 Assay for human Hepatocyte Nuclear Factor 4 alpha (HNF4a) (AID 2282982; active means hit-call score of the fitted dose curve at least 0.9, where 1 is the maximum). The settings on record: HepG2 HNF4a transactivation reporter, mRNA readout. Summed up: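 HepG2 cells transiently transfected with HNF4a-Gal4 chimera and GAL4-UAS reporter units, dosed for 24 h. Reporter mRNA measured by RT-PCR, fluorescent primer extension and capillary electrophoresis; gain-of-signal fitted relative to DMSO.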

Assay [14] concerns the target Estrogen-related receptor gamma (Homo sapiens) (UniProt P62508). The experiment in a line: ATG_ERRg_TRANS: Attagene TRANS-FACTORIAL HepG2 Assay for human Estrogen-Related Receptor gamma (ERRg) (AID 2282977; active means hit-call score of the fitted dose curve at least 0.9, where 1 is the maximum;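 further: hits increase reporter signal over DMSO so potencies reflect activators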). The settings on record: HepG2 Attagene TRANS reporter, ERRg transactivation. Summed up: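 Transfect HepG2 with multiple GAL4-UAS reporter transcription units; dose chemicals 24 h; isolate RNA, reverse-transcribe with oligo(dT), PCR-amplify, label with 6-FAM, digest with HpaI; size fragments by capillary electrophoresis. DMSO serves as negative control.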

Assay [15] addresses Bile acid receptor (Homo sapiens) (UniProt Q96RI1). The experiment in a line: ATG_FXR_TRANS: Attagene TRANS-FACTORIAL HepG2 Assay for Farnesoid X Receptor (FXR) (AID 2282979; active means hit-call score of the fitted dose curve at least 0.9, where 1 is the maximum;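 further: hits raise reporter mRNA above DMSO so AC50 marks FXR activation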). The settings on record: HepG2 Attagene TRANS FXR-GAL4 reporter transcription. Summed up:
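Read-out: fluorescent reporter transcripts quantified by capillary electrophoresis after RT-PCR of total RNA. Source cells were HepG2 transiently carrying chimeric NR-GAL4 plus GAL4-UAS reporter units, dosed 24 h. Activity fitted upward relative to DMSO baseline.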

Assay [16] deals with Oxysterols receptor LXR-alpha (Homo sapiens) (UniProt Q13133). The assay is described as follows: ATG_LXRa_TRANS: Attagene TRANS-FACTORIAL HepG2 Assay for human Liver X Receptor alpha (LXRa) (AID 2282980; active means hit-call score of the fitted dose curve at least 0.9, where 1 is the maximum). The settings on record: HepG2 Attagene TRANS reporter, LXRa transactivation. Summed up: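 Read-out: reporter transcript levels by RT-PCR plus capillary electrophoresis, fluorescence intensity. Transiently transfected HepG2, exogenous NR-GAL4 chimera, GAL4-UAS reporters; 24 h compound exposure. Activity = increase over DMSO negative control.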
Sequence of Oxysterols receptor LXR-alpha (Homo sapiens) (Q13133 whole entry, looked up, the tested form may be a part): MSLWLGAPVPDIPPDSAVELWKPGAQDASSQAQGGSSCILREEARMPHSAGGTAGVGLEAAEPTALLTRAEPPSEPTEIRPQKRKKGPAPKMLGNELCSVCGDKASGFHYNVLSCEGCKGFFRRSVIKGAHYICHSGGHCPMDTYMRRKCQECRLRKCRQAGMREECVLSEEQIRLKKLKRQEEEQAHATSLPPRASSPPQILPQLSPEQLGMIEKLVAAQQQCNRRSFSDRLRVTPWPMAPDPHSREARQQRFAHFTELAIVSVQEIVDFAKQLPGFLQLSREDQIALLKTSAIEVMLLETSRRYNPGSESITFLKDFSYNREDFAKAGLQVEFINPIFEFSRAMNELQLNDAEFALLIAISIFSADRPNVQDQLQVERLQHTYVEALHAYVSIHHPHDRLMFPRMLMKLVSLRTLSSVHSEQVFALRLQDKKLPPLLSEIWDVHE

Assay [17] in a line: ATG_M_06_TRANS: Attagene TRANS-FACTORIAL HepG2 Assay for M06 Transcription Factor (Internal Marker) (AID 2282983; active means hit-call score of the fitted dose curve at least 0.9, where 1 is the maximum). The settings on record: HepG2 Attagene TRANS M06 internal marker reporter. Summed up:
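After a 24 h chemical treatment of transfected HepG2, RNA underwent DNase I treatment, reverse transcription and reporter-specific PCR; labelled, HpaI-digested products were sized by capillary electrophoresis. Signal increase relative to DMSO defined activity.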

The nature of assay [18]: ATG_M_32_TRANS: Attagene TRANS-FACTORIAL HepG2 Assay for M32 Transcription Factor (Internal Marker) (AID 2282984; active means hit-call score of the fitted dose curve at least 0.9, where 1 is the maximum;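 further: transcript level of a background control reporter unit measured by RT-PCR and capillary electrophoresis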). The conditions noted are these: HepG2 Attagene TRANS M32 internal marker reporter. Summed up:
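HepG2 cells transiently transfected with GAL4-UAS reporter units, dosed for 24 hours. Reporter mRNA quantified by RT-PCR, 6-FAM labelling, HpaI digestion and capillary electrophoresis; internal-marker signal fitted upward relative to DMSO.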

Sequence of Oxysterols receptor LXR-beta (Homo sapiens) (P55055 whole entry, looked up, the tested form may be a part): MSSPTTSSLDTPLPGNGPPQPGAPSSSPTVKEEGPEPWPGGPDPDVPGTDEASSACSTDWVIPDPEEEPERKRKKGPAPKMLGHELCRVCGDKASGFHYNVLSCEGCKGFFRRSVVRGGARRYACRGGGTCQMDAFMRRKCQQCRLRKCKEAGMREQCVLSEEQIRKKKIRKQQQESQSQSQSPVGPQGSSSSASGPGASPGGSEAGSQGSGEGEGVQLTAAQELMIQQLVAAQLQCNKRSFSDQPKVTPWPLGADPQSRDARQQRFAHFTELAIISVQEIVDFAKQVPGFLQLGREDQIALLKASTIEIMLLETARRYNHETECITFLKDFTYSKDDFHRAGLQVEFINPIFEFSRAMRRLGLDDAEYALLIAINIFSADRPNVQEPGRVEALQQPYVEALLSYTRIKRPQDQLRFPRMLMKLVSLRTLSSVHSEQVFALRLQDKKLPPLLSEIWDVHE
Sequence of Transcriptional activator Myb (Homo sapiens) (P10242 whole entry, looked up): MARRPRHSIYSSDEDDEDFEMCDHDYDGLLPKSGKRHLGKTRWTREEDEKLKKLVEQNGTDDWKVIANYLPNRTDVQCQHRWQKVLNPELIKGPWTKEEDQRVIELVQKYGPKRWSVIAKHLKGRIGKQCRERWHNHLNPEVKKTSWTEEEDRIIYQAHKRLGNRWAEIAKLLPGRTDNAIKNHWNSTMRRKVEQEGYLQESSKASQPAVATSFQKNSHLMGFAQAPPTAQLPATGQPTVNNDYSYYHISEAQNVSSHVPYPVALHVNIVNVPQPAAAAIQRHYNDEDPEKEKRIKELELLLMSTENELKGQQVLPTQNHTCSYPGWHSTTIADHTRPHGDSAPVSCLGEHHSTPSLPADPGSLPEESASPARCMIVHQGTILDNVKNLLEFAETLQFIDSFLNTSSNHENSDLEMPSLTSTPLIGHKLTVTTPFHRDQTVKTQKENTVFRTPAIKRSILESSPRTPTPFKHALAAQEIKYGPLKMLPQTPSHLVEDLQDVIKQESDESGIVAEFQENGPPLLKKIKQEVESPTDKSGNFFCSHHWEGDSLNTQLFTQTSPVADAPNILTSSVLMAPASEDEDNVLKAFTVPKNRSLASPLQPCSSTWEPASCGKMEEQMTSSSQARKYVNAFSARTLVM
Sequence of Estrogen-related receptor gamma (Homo sapiens) (P62508 whole entry, looked up, the tested form may be a part): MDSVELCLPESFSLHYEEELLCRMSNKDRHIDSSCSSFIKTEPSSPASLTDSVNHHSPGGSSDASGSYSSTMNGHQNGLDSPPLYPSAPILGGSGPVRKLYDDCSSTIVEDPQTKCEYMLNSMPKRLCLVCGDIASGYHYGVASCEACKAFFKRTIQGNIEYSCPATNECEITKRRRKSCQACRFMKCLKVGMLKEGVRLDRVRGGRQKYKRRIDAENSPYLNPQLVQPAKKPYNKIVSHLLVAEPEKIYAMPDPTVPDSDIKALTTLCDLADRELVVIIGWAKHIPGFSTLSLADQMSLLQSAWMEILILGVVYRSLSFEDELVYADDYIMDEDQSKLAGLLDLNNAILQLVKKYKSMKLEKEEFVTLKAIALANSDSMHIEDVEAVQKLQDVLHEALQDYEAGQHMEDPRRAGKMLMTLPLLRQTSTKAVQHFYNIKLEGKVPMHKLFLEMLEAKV
Sequence of Hepatocyte nuclear factor 4-alpha (Homo sapiens) (P41235 whole entry, looked up, the tested form may be a part): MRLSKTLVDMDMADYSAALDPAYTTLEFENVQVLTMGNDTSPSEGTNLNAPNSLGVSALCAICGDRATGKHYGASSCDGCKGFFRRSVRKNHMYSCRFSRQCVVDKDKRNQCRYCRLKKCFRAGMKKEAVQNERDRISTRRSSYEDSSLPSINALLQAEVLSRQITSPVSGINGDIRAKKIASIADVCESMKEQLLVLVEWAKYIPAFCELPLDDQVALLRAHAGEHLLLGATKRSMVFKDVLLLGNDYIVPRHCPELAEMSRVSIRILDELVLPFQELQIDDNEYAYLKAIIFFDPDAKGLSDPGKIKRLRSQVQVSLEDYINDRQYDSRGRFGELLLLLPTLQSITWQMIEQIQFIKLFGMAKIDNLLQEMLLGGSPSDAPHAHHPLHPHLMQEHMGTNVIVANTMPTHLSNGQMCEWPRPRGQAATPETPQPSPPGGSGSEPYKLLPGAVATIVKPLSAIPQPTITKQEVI
Sequence of Bile acid receptor (Homo sapiens) (Q96RI1 whole entry, looked up, the tested form may be a part): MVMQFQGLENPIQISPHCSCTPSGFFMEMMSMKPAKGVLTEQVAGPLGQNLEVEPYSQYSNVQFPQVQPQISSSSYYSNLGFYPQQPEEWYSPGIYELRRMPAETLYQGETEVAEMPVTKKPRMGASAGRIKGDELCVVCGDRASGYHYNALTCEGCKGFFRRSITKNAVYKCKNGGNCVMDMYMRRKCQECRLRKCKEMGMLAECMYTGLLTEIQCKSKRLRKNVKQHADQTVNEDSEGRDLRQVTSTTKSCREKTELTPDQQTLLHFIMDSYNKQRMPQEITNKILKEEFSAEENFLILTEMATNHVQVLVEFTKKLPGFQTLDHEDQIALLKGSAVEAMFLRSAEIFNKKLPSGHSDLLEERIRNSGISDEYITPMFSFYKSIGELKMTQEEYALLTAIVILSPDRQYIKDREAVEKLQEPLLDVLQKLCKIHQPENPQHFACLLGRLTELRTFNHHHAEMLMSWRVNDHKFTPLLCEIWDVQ
Sequence of Nuclear receptor subfamily 4 group A member 2 (Homo sapiens) (P43354 whole entry, looked up, the tested form may be a part): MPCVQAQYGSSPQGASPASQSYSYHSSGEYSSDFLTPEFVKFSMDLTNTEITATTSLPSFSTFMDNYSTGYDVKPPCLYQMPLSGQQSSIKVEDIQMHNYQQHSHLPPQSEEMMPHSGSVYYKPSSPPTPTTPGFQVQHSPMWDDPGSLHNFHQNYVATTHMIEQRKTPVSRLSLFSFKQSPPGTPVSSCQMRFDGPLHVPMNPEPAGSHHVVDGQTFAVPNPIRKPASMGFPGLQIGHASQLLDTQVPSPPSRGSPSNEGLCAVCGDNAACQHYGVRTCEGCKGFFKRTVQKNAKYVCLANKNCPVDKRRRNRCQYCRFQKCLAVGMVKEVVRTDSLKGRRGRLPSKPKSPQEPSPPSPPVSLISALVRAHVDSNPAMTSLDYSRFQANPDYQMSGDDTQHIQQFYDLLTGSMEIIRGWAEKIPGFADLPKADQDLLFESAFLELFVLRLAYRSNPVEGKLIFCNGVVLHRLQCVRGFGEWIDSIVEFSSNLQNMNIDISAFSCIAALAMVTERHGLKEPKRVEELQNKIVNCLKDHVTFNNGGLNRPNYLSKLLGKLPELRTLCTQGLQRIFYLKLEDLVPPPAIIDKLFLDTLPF
Sequence of Nuclear respiratory factor 1 (Homo sapiens) (Q16656 whole entry, looked up, the tested form may be a part): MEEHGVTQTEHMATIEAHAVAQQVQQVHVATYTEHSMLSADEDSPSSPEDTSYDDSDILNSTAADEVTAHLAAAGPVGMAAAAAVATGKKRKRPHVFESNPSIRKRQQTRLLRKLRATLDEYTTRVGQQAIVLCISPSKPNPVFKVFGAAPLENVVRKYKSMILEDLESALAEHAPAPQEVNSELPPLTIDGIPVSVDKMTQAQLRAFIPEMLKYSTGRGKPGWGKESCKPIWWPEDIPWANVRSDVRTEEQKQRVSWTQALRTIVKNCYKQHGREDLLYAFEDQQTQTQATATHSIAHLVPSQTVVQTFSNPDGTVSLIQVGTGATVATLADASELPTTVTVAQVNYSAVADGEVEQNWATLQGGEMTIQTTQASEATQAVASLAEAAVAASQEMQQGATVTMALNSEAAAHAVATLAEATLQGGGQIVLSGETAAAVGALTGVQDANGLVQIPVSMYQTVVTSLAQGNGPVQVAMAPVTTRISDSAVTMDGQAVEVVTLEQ

Take `CCCCCCCCN(C)C`: the outcome in [1], in assay [2], in assay [3], in [4], in assay [5] and in [6] was inactive. In addition, the call in assay [7], in [8], in [9], in assay [10] and in assay [11] was inactive.

Regarding `NC(N)=O`, the outcome in assay [1], in assay [4], in assay [5], in [12], in assay [7] and in assay [13] was inactive. Moreover, the molecule was called inactive in assay [8], in assay [9], in assay [10] and in assay [11].

As to `OC[C@H]1O[C@@](CO)(O[C@H]2O[C@H](CO)[C@@H](O)[C@H](O)[C@H]2O)[C@@H](O)[C@@H]1O`, the result in [1], in assay [4], in assay [14], in [15], in assay [8] and in [9] was inactive. Besides, the result in assay [10] and in assay [11] was inactive.

Consider `c1ccc2ncccc2c1`, for which the outcome in [1], in [2], in assay [4], in assay [16], in assay [7] and in [13] was inactive. The outcome in [17], in assay [8], in assay [9], in assay [10] and in assay [11] was inactive.

For the molecule `C=CCc1cc(S(=O)(=O)c2ccc(O)c(CC=C)c2)ccc1O`, the molecule was classed as inactive in assay [1], in assay [4], in assay [5], in assay [12], in [6] and in [15]. The result in assay [17], in assay [9] and in assay [11] was inactive. Besides, the AC50 is 2.06 µM (active) in [2] and 33.4 µM (active) in [10].

With `CCCCN1C(=O)[C@@H]([C@H](O)C2CCCCC2)NC(=O)C12CCN(Cc1ccc(Oc3ccc(C(=O)O)cc3)cc1)CC2`, the call in [1], in assay [2], in [4], in assay [12], in assay [18] and in assay [9] was inactive. Besides, the result in assay [10] and in assay [11] was inactive.

As for `CC1(C)C(=O)N(Cl)C(=O)N1Cl`, the call in assay [1], in assay [4], in assay [5], in assay [13], in [9] and in [10] was inactive. The molecule was classed as inactive in [11].

Regarding `O=C(NO)C1(NS(=O)(=O)c2ccc(Oc3ccc(F)cc3)cc2)CCOCC1`, the molecule was classed as inactive in assay [1], in [2], in [4], in [14], in assay [16] and in assay [7]. The molecule was classed as inactive in [13], in assay [8], in [9], in [10] and in assay [11].

`COS(C)(=O)=O`: the molecule was classed as inactive in [1], in assay [2], in assay [4], in assay [12], in [16] and in assay [13]. In addition, the outcome in [9], in assay [10] and in assay [11] was inactive.

For the molecule `O=S1(=O)CCCO1`, the call in [1], in assay [4], in assay [12], in assay [13], in [9] and in assay [10] was inactive. Besides, the molecule was called inactive in assay [11].

Consider `CCCCOC(=O)c1ccccc1`, for which the call in [1], in [4], in [7], in assay [17], in [8] and in assay [9] was inactive. Also, the call in [10] and in [11] was inactive.

For `CC(C)C(=O)Nc1ccc([N+](=O)[O-])c(C(F)(F)F)c1`, the molecule was classed as inactive in [1], in assay [2], in [5], in assay [14], in assay [15] and in [16]. In addition, the molecule was classed as inactive in assay [7], in assay [13], in [17], in assay [9], in assay [10] and in [11]. The AC50 in assay [4] was 27 µM (active); in assay [8], 43.5 µM (active).

On to `O=C(O)[C@H](O)[C@@H](O)C(=O)O`, for which the molecule was called inactive in [1], in assay [3], in [4], in assay [12], in assay [6] and in assay [15]. In addition, the result in [16], in assay [7], in assay [9], in assay [10] and in assay [11] was inactive.
